Drawing on PubChem BioAssay (EPA / NIEHS), this text covers AC50 and outcome for three molecules.

Assay [1] is described as follows: ATG_PBREM_CIS: Attagene CIS-FACTORIAL HepG2 Assay for human Phenobarbital-responsive Enhancer Module (PBREM) (AID 2282955). As to conditions: HepG2 PBREM cis-reporter, Attagene multiplexed transcription; actives raise or lower the signal. The gist of the method:
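Endogenous transcription factors in human liver HepG2 cells drive a PBREM cis-element reporter, whose transcript level after 24 h treatment is quantified by RT-PCR with capillary electrophoresis; activity fitted in both directions against DMSO.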

Assay [2] deals with Paired box protein Pax-6 (Homo sapiens) (UniProt P26367). As to the kind of experiment: ATG_Pax6_CIS: Attagene CIS-FACTORIAL HepG2 Assay for human Paired Box 6 (PAX6) (AID 2282956). The note with it: HepG2 CIS-FACTORIAL PAX6 reporter transcription, RNA readout; actives raise or lower the signal. The gist of the method:
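Transient MRTU transfection of HepG2 → compound exposure 24 h → TriZol RNA, oligo(dT) RT → PCR, 6-FAM primer extension, HpaI cut → capillary electrophoresis; activity fitted both directions against DMSO.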

Assay [3] can be described thus: ATG_PXRE_CIS: Attagene CIS-FACTORIAL HepG2 Assay for human Pregnane X Receptor Element (PXRE) (AID 2282957). As to conditions: HepG2 Attagene CIS-FACTORIAL PXRE reporter, mRNA; actives raise or lower the signal. The gist of the method: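 Cells: HepG2, transiently transfected reporter units under cis promoter control. Exposure: 24 h. Detection: reporter mRNA via RT-PCR/CE fluorescence; bidirectional fitting, DMSO-referenced.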

The nature of assay [4]: ATG_PPRE_CIS: Attagene CIS-FACTORIAL HepG2 Assay for human Peroxisome Proliferator-activated Response Element (PPRE) (AID 2282958). As to conditions: HepG2 PPRE cis-element reporter, Attagene transcription factor profiling; actives raise or lower the signal. The gist of the method: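 HepG2, transient MRTU transfection (cis promoter elements, endogenous TFs). 24 h dosing. RNA → oligo(dT) RT → PCR → 6-FAM primer extension → HpaI digest → CE. Bidirectional fit vs DMSO.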

Assay [5] can be described thus: ATG_RORE_CIS: Attagene CIS-FACTORIAL HepG2 Assay for human RAR-related Orphan Receptor Element (RORE) (AID 2282959). The note with it: HepG2 Attagene cis-factorial RORE reporter, mRNA; actives raise or lower the signal. The procedure, abridged: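 Transient MRTU transfection of human HepG2 liver cells (FuGene 6); 24 h compound exposure; TriZol RNA, oligo(dT) RT, PCR, FAM labeling, HpaI cut, CE fragment analysis. DMSO = negative control/baseline.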

Assay [6] is described as follows: ATG_Sox_CIS: Attagene CIS-FACTORIAL HepG2 Assay for human SRY-box transcription factor (SOX) (AID 2282960). As to conditions: HepG2 Attagene cis-factorial SOX reporter, mRNA; actives raise or lower the signal. The gist of the method:
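Endogenous factor activity in human liver HepG2 cells carrying transfected cis-regulated reporter units. RNA taken 24 h post-dose, reverse-transcribed, PCR-amplified and sized by capillary electrophoresis. Gain or loss of signal fitted relative to DMSO.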

Assay [7] addresses Transcription factor Sp1 (Homo sapiens) (UniProt P08047). The assay can be described thus: ATG_Sp1_CIS: Attagene CIS-FACTORIAL HepG2 Assay for human Specificity Protein 1 (Sp1) (AID 2282961). The note with it: HepG2 Sp1 cis-reporter transcription, actives raise or lower the signal. The procedure, abridged: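 Transient MRTU-transfected HepG2, 24 h compound exposure. Total RNA → oligo(dT) RT → PCR of reporter → 6-FAM primer extension → HpaI digest → CE. Endpoint fitted both directions vs DMSO.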

The nature of assay [8]: ATG_SREBP_CIS: Attagene CIS-FACTORIAL HepG2 Assay for human Sterol Regulatory Element Binding (SREBP) (AID 2282962). As to conditions: HepG2 Attagene cis-factorial SREBP reporter, mRNA; actives raise or lower the signal. The procedure, abridged: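 Transfected HepG2 (cis-regulated reporter library, endogenous TFs) → compound 24 h → total RNA → oligo(dT) RT → reporter-specific PCR → FAM primer extension, HpaI cut → CE fluorescence. Fit bidirectional vs DMSO.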

In assay [9] the target is Signal transducer and activator of transcription 3 (Homo sapiens) (UniProt P40763). The assay can be described thus: ATG_STAT3_CIS: Attagene CIS-FACTORIAL HepG2 Assay for human Signal Transducer and Activator of Transcription 3 (STAT3) (AID 2282963). The note with it: HepG2, Attagene cis-factorial STAT3 reporter transcription; actives raise or lower the signal. The gist of the method: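 Transcript-level reporter assay. HepG2 transient MRTU transfection, 24 h exposure, fluorescence detection after RT-PCR and CE; DMSO baseline.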

Assay [10] is described as follows: ATG_TA_CIS: Attagene CIS-FACTORIAL HepG2 Assay for human TA Basal Promoter (AID 2282964). As to conditions: HepG2 Attagene CIS-factorial TA basal promoter reporter; actives raise or lower the signal. The gist of the method:
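Background internal-marker endpoint from a 52-component HepG2 cis-reporter panel. Cells treated 24 h; reporter transcripts quantified via RT-PCR and CE fluorescence against DMSO baseline.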

Assay [11] can be described thus: ATG_TCF_b_cat_CIS: Attagene CIS-FACTORIAL HepG2 Assay for human T-Cell-Factor with beta-catenin (TCF/b-cat) (AID 2282965). As to conditions: HepG2 TCF/beta-catenin cis-reporter transcription, actives raise or lower the signal. The gist of the method: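 HepG2 cells transiently transfected with multiple cis-promoter-regulated reporter transcription units, so endogenous transcription factor activity is measured. Reporter mRNA read 24 hours after dosing by RT-PCR, fluorescent labelling and capillary electrophoresis; bidirectional fitting against DMSO.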

Assay [12] in a line: ATG_TAL_CIS: Attagene CIS-FACTORIAL HepG2 Assay for human TAL Basal Promoter (AID 2282966).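 Also: background control endpoint measuring basal TAL promoter reporter mRNA not a specific factor.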 As to conditions: HepG2 Attagene cis-factorial TAL promoter reporter; actives raise or lower the signal. The procedure, abridged: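 RT-PCR plus capillary electrophoresis quantifies reporter mRNA induction in transiently transfected HepG2 cells after 24 h chemical treatment. DMSO serves as negative control and baseline for bidirectional fitting.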

Assay [13] can be described thus: ATG_TGFb_CIS: Attagene CIS-FACTORIAL HepG2 Assay for human Transforming Growth Factor (TGF) (AID 2282967). The note with it: HepG2 Attagene CIS TGFb reporter, mRNA transcription; actives raise or lower the signal. The gist of the method:
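Liver HepG2 line, cis-factorial reporter panel, 24 h dosing. Quantitation: RT-PCR products labeled with 6-FAM, cut with HpaI, resolved by capillary electrophoresis; DMSO-referenced bidirectional analysis.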

Assay [14] is described as follows: ATG_VDRE_CIS: Attagene CIS-FACTORIAL HepG2 Assay for human Vitamin D Receptor Element (VDRE) (AID 2282968). The note with it: HepG2 VDRE cis-reporter transcription, actives raise or lower the signal. The gist of the method: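 RT-PCR/CE readout of reporter mRNA; HepG2, transient transfection, 24 h dosing; DMSO baseline; bidirectional analysis.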
Assay [15] deals with Nuclear receptor subfamily 1 group I member 3 (Homo sapiens) (UniProt Q14994). As to the kind of experiment: ATG_CAR_TRANS: Attagene TRANS-FACTORIAL HepG2 Assay for human Constitutive Androstane Receptor (CAR) (AID 2282969; active = hit-call score of the fitted dose curve at least 0.9, where 1 is the maximum;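 also: activators raise reporter mRNA above DMSO so AC50 marks induction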). As to conditions: HepG2 Attagene TRANS-FACTORIAL CAR reporter. The procedure, abridged: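 HepG2 cells transiently transfected with multiplexed GAL4-UAS reporter units expressing chimeric NR-Gal4 proteins; compound exposure 24 h. Reporter mRNA measured by RT-PCR, 6-FAM labelling, HpaI digestion and capillary electrophoresis; gain-of-signal fitted against DMSO baseline.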

Assay [16] deals with Estrogen receptor (Homo sapiens) (UniProt P03372). The assay can be described thus: ATG_ERa_TRANS: Attagene TRANS-FACTORIAL HepG2 Assay for human Estrogen Receptor alpha (ERa) (AID 2282970; active = hit-call score of the fitted dose curve at least 0.9, where 1 is the maximum). The note with it: HepG2 Attagene TRANS ERa GAL4 reporter, mRNA. The procedure, abridged:
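Cells: HepG2, transiently transfected. Construct: GAL4-UAS reporter units regulated by exogenous NR-Gal4 chimeras. Time: 24 h. Detection: reporter mRNA by RT-PCR, capillary electrophoresis, fluorescence. Baseline: DMSO, upward fitting.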

The target in assay [17] is Steroid hormone receptor ERR1 (Homo sapiens) (UniProt P11474). The assay can be described thus: ATG_ERRa_TRANS: Attagene TRANS-FACTORIAL HepG2 Assay for human Estrogen-Related Receptor alpha (ERRa) (AID 2282971; active = hit-call score of the fitted dose curve at least 0.9, where 1 is the maximum). As to conditions: HepG2 Attagene TRANS reporter, ERRa transactivation. The procedure, abridged:
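Reporter transcripts from ERRa-Gal4 chimera activity measured in transiently transfected human HepG2 cells 24 hours after dosing, using RT-PCR with 6-FAM primer extension, HpaI digestion and capillary electrophoresis; DMSO is baseline.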

Assay [18] addresses X-box-binding protein 1 (Homo sapiens) (UniProt P17861). The assay can be described thus: ATG_Xbp1_CIS: Attagene CIS-FACTORIAL HepG2 Assay for human X-box Binding Protein 1 (XBP1) (AID 2282972). As to conditions: HepG2 XBP1 cis-element reporter, Attagene multiplex; actives raise or lower the signal. The procedure, abridged: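 HepG2, transient MRTU transfection (cis-promoter driven), 24 h compound exposure. Total RNA → oligo(dT) RT → PCR → 6-FAM labeling → HpaI cut → CE. Bidirectional fit vs DMSO.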

Assay [19] is described as follows: ATG_M_19_TRANS: Attagene TRANS-FACTORIAL HepG2 Assay for M19 Transcription Factor (Internal Marker) (AID 2282974; active = hit-call score of the fitted dose curve at least 0.9, where 1 is the maximum). The note with it: HepG2 Attagene TRANS-FACTORIAL M19 internal marker reporter. The gist of the method:
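Fluorescence of 6-FAM-labelled reporter cDNA fragments, separated by capillary electrophoresis, served as the readout. These derived from HepG2 cells carrying transfected GAL4-UAS reporter units after 24 h dosing, with DMSO as negative control.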

Assay [20] addresses Androgen receptor (Homo sapiens) (UniProt P10275). As to the kind of experiment: ATG_AR_TRANS: Attagene TRANS-FACTORIAL HepG2 Assay for human Androgen Receptor (AR) (AID 2282973; active = hit-call score of the fitted dose curve at least 0.9, where 1 is the maximum). As to conditions: HepG2 Attagene TRANS-FACTORIAL AR reporter transcription. The procedure, abridged: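 Transcriptional activity of an exogenous AR–Gal4 fusion read as GAL4-UAS reporter transcript levels in transfected human HepG2 cells after 24 h dosing. Detection via RT-PCR, 6-FAM labelling, HpaI digest and capillary electrophoresis; increase over DMSO baseline.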

Where “and” joins values, the source holds several entries; their conditions need not be identical. Equal values may be shown once. Records with an inconclusive call do not appear. Some compounds were tested as several samples or in several runs, with calls that do not always agree. Calls of active or inactive are those of the source. The calls were made as follows, unless noted: active = hit-call score of the fitted dose curve at least 0.9, where 1 is the maximum; inactive = score below 0.9.

Sequence of Paired box protein Pax-6 (Homo sapiens) (P26367 whole entry, looked up): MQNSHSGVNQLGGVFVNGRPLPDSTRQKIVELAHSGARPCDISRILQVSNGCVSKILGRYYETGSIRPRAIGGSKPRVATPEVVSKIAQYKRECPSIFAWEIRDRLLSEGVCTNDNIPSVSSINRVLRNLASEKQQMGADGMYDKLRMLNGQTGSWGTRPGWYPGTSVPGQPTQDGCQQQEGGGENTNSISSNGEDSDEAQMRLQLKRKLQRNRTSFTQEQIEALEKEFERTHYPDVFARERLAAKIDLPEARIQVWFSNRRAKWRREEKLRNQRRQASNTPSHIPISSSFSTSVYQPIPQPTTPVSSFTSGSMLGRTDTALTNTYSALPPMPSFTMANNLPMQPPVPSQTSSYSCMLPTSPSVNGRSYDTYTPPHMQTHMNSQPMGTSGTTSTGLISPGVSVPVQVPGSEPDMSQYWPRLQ
Sequence of Signal transducer and activator of transcription 3 (Homo sapiens) (P40763 whole entry, looked up): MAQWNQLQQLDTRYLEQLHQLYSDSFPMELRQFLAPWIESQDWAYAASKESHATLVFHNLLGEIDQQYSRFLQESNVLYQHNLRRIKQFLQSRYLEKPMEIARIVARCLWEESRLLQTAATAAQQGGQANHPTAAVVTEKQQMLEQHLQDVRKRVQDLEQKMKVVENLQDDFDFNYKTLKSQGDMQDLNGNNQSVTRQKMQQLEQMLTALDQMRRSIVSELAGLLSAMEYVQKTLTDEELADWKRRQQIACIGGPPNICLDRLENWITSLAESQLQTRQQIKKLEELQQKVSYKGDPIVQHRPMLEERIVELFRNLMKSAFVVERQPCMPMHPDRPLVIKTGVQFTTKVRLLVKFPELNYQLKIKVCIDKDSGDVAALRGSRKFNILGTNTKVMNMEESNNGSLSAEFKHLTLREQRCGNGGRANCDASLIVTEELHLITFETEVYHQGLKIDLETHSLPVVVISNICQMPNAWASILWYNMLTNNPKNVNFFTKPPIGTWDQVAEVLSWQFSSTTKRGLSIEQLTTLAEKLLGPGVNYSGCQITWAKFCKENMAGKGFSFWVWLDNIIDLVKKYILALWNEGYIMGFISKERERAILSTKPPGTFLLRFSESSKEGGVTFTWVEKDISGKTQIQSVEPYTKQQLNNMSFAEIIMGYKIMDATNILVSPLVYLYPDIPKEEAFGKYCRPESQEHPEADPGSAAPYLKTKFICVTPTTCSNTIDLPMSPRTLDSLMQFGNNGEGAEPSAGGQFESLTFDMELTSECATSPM
Sequence of Estrogen receptor (Homo sapiens) (P03372 whole entry, looked up, the tested form may be a part): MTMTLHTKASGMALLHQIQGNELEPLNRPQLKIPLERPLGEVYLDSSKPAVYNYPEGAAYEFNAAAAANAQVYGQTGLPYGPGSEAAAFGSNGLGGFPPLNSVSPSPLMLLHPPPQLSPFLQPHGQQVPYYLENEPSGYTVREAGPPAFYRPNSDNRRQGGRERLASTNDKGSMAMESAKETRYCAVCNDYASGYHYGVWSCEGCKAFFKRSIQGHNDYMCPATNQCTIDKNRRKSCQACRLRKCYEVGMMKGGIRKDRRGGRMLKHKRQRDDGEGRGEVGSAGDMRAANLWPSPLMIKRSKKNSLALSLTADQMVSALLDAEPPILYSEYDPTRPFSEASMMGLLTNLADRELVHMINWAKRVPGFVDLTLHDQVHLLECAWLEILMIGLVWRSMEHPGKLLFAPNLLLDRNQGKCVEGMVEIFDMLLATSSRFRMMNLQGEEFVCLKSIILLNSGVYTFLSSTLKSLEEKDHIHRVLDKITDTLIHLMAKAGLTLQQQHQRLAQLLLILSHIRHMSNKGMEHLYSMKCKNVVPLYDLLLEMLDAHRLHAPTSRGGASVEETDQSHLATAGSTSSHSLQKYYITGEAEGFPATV
Sequence of Steroid hormone receptor ERR1 (Homo sapiens) (P11474 whole entry, looked up, the tested form may be a part): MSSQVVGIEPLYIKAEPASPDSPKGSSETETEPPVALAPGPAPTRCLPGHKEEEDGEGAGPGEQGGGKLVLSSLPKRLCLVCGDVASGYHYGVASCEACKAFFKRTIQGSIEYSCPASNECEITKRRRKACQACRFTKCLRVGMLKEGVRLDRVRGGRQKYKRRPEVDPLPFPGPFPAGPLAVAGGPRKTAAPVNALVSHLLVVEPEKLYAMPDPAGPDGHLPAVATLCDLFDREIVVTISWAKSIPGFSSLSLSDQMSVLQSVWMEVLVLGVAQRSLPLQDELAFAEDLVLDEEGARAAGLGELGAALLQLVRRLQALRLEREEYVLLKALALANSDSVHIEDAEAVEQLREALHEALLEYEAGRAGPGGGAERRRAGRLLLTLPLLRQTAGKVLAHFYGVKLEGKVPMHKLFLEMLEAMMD
Sequence of Transcription factor Sp1 (Homo sapiens) (P08047 whole entry, looked up): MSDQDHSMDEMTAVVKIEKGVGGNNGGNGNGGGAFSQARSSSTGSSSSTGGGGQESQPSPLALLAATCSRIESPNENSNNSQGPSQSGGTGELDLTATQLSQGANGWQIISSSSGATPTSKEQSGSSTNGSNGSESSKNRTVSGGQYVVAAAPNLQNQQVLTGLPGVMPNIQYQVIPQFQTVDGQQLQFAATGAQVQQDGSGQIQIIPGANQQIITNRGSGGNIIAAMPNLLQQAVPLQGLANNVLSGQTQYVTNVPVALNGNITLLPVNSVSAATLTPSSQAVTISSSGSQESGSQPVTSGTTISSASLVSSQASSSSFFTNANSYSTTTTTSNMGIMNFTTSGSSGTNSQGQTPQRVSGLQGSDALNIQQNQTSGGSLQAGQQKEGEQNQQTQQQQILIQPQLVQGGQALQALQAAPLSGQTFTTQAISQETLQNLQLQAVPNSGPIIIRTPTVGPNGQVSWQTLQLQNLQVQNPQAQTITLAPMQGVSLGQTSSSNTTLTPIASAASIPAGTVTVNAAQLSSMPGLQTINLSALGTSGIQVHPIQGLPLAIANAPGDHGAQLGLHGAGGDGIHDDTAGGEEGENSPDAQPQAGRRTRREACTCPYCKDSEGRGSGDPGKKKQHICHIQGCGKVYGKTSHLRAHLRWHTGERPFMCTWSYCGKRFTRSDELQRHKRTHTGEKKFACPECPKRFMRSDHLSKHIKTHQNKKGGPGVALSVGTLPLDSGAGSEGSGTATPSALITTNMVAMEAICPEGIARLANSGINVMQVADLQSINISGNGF
Sequence of Nuclear receptor subfamily 1 group I member 3 (Homo sapiens) (Q14994 whole entry, looked up, the tested form may be a part): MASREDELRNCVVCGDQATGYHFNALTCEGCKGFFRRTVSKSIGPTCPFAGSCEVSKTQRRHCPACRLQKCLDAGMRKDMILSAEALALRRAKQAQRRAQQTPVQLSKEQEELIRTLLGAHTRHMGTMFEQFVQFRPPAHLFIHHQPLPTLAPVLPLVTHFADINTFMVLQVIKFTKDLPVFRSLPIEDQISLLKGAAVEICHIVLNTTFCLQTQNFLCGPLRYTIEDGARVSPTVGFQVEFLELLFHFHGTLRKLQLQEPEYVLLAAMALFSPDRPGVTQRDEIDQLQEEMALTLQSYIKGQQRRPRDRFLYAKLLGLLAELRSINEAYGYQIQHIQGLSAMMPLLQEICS
Sequence of X-box-binding protein 1 (Homo sapiens) (P17861 whole entry, looked up): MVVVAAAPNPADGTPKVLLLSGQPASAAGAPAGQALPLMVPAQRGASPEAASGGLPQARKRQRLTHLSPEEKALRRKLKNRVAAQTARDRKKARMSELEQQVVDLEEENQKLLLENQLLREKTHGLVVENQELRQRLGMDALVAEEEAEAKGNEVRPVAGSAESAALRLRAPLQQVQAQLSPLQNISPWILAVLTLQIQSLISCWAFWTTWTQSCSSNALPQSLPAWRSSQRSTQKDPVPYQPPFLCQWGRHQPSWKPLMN
Sequence of Androgen receptor (Homo sapiens) (P10275 whole entry, looked up, the tested form may be a part): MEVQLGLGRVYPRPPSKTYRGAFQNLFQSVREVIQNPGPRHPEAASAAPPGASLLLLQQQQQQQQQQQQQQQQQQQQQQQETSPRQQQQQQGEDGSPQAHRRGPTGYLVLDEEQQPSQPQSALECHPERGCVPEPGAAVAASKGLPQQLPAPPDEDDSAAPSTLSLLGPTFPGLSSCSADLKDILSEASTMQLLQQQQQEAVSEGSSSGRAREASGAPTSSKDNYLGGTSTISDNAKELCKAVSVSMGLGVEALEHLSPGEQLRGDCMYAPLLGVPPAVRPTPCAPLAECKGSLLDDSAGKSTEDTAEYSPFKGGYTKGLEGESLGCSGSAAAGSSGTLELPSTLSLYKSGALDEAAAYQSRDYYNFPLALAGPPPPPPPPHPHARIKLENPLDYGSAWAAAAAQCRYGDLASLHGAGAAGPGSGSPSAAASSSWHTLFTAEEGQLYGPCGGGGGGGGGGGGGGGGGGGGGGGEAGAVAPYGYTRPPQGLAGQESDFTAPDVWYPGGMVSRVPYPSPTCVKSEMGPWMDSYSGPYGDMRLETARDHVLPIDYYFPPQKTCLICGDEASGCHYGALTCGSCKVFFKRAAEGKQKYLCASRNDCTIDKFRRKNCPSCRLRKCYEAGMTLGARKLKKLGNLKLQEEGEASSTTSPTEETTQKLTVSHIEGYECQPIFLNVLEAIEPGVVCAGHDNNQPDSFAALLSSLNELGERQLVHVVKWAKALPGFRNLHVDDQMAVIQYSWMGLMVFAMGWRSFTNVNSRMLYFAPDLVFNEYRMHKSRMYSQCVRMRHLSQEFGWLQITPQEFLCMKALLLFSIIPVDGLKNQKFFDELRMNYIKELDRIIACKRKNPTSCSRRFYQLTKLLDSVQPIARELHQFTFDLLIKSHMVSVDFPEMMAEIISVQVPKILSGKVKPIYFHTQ

The AC50 is the concentration at which the activity in the assay is half-maximal. As for `CCCN(CCC)c1c([N+](=O)[O-])cc(S(N)(=O)=O)cc1[N+](=O)[O-]`, the half-maximal activity concentration (AC50) in [1] is 2200 nM (active); in assay [3], 302 nM (active) and 134 nM (active) and 567 nM (active); in [14], 915 nM (active) and 1.14 µM (active). Moreover, the outcome in assay [1], in assay [2], in assay [4], in [5], in [6] and in [7] was inactive. In addition, the outcome in assay [8], in assay [9], in [10], in [11], in assay [12] and in assay [13] was inactive. Moreover, the outcome in assay [14], in assay [15], in assay [16], in [17], in [18] and in [19] was inactive.

On to `C=CCC1=C(C)[C@@H](OC(=O)[C@@H]2[C@@H](C=C(C)C)C2(C)C)CC1=O`, for which the results for the concentration at half-maximal activity (AC50) in assay [1], in assay [3] and in [14] were 5590 nM (active), 965 nM (active) and 6.05 µM (active), respectively. The molecule was called inactive in [2], in [5], in assay [6], in [7], in assay [8] and in assay [9]. Also, the molecule was called inactive in assay [10], in assay [11], in assay [12], in assay [13], in [15] and in assay [16]. For the same molecule, the outcome in [17] and in assay [18] was inactive.

In the case of `CC(C)Oc1cc(-n2nc(C(C)(C)C)oc2=O)c(Cl)cc1Cl`, the AC50 in [1] was 427 nM (active); in assay [3], 284 nM (active); in assay [14], 0.667 µM (active). Moreover, the outcome in assay [2], in assay [4], in [5], in assay [6], in assay [7] and in assay [9] was inactive. Moreover, the call in [10], in [11], in assay [12], in [13], in assay [15] and in [16] was inactive. Besides, the result in [18], in assay [20] and in [19] was inactive.
